Screening results (PubChem BioAssay)
Only some compounds are listed: those with a hit (about 4.7% of all), similar ones and a draw of the others.
3CLpro inhibitor = SARS-CoV 3CLpro protease inhibitors, primary screen, biochemical, quenched FRET | recombinant SARS-CoV 3CLpro, quenched FRET peptide cleavage | actives 0.14% (n = 290,000) | AID 1706, 2009 | inhibition, % at 6 µM; in the data active = inhibition above about 12%
GDH-TPI inh = GDH-TPI coupling enzyme inhibitors, primary screen, artefact control for M. tuberculosis FBA inhibitor project, biochemical, absorbance, full deck; GDH-TPI coupled enzyme counterscreen, NADH absorbance; inhibition, % at 4.8 µM; actives 1.2% (n = 360,000)
CCHF vOTU inh = CCHFV vOTU protease inhibitors, primary screen, biochemical, Pep-AMC substrate, fluorescence; inhibition, % at 11.5 µM; actives 0.55% (n = 370,000); AID 651958, 2012
DUSP3 inh = VHR1 phosphatase inhibitors, primary screen, biochemical, absorbance, uHTS. recombinant VHR phosphatase, pNPP absorbance. inhibition, % at 13.3 µM. actives 0.52% (n = 290,000); in the data active = inhibition above about 50%
RecA splice inh = Mtb RecA intein splicing inhibitors, primary screen, biochemical, fluorescence, HTS. cell-free RecA intein splicing. inhibition, % (concentration not given with the values). actives 0.75% (n = 290,000). AID 2221, 2009; in the data active = inhibition above about 30%
Target sequence (P9WHJ3 whole entry, looked up, canonical isoform): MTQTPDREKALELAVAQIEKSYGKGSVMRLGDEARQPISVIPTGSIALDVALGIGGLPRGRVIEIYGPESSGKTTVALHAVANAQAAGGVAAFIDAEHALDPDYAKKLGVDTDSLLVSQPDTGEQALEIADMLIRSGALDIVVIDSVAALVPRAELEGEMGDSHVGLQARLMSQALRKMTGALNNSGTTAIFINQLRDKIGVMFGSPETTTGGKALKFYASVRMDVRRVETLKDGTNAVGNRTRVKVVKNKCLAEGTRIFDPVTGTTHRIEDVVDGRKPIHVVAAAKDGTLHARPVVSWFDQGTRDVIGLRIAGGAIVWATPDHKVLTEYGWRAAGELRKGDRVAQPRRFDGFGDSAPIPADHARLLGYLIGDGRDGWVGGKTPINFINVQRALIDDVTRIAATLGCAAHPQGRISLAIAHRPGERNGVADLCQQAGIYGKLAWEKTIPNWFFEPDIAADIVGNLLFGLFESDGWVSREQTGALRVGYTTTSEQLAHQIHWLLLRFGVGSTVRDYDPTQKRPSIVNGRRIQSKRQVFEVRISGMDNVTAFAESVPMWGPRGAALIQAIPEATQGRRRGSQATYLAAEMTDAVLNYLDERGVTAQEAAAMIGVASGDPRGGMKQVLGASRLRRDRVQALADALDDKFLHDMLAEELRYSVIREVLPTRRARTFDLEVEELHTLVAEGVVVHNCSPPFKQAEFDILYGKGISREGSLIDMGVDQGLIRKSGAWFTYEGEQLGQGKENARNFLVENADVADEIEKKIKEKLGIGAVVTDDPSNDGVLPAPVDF
FBA Mtb inh = Mtb FBA enzyme inhibitors, primary screen, biochemical, fluorescence, strain H37Rv. actives 2.3% (n = 360,000). inhibition, % at 1 µM. purified M. tuberculosis FBA, fluorescence read-out; in the data active = inhibition above about 27%
Numbers stand for hits; – = inactive; · = not tested or not shown; + = active, no number. Rule as the data show it, unless noted: active = inhibition above about 30%; inactive = the rest.

SMILES	3CLpro inhibitor	GDH-TPI inh	CCHF vOTU inh	DUSP3 inh	RecA splice inh	FBA Mtb inh
CCN1CCN(C(CNS(=O)(=O)c2ccc(C)cc2)c2cccnc2)CC1 (stereo unspecified)	–	–	–	51	–	–
Cc1ccc(-c2nnnn2-c2ccc(C)cc2)cc1	–	–	–	–	–	–
Cc1sc2ncnc(N3CCC(C(=O)NNC(=O)c4ccccc4Cl)CC3)c2c1C	–	–	–	53	–	–
O=C(N/N=C/c1ccccc1)c1ccc2c(c1)OCO2	–	–	–	–	–	–
CCN(CC)S(=O)(=O)c1ccc(NC(=O)CSc2cccc[n+]2[O-])cc1	–	–	·	52	·	–
COc1ccc2c(COC(=O)CCS(=O)(=O)c3ccccc3)cc(=O)oc2c1	–	–	·	–	–	134
CCc1nc2sccc2c(=O)[nH]1	–	–	–	–	–	–
COc1ccc(OCC(=O)NC2CCSc3ccccc32)cc1 (stereo unspecified)	·	–	–	·	·	–
Nc1nc2n(n1)C(c1cccs1)CC(c1ccc(F)cc1)N2 (stereo unspecified)	–	–	–	–	–	–
COc1ccc(-c2nonc2NC(=O)c2ccco2)cc1OC	–	–	–	–	–	–
CCCCNC(=O)c1c(N)n(CCCOC)c2nc3ccccc3nc12	–	–	–	–	–	115.2
COc1ccc(C(=O)N=C2SC3CS(=O)(=O)CC3N2c2ccccc2)cc1OC (stereo unspecified)	–	–	–	52	–	–
Cc1ccc2[nH]c(C)c(/C=N/Nc3nc4ccccc4s3)c2c1	–	38	–	–	–	–
O=C1NN(c2cccc(Br)c2)C(=O)/C1=C\c1ccc(O)cc1	–	–	–	53	–	–
CC1CN(c2ccc([N+](=O)[O-])c3cccnc23)CC(C)N1 (stereo unspecified)	–	–	32	–	–	–
COc1ccc(NC(=O)N(C)C[C@H]2OCc3cn(nn3)CCCC(=O)N([C@H](C)CO)C[C@@H]2C)cc1	·	·	–	·	·	·
Cn1c(=O)c2c(nc(-c3ccc(N(CCCl)CCCl)cc3)n2C)n(C)c1=O	·	39	–	·	·	+
COc1ccc(-c2cc(C(=O)Nc3cccc(O)c3)no2)cc1	–	–	–	–	–	–
COc1cc(/C=N/NC(=O)c2cccc(C(=O)N/N=C/c3ccc(O)c(OC)c3)n2)ccc1O	–	44	–	·	–	–
Cc1ccccc1OCC(=O)N/N=C/c1ccc([N+](=O)[O-])o1	–	–	–	52	–	–
CC(O)c1ccc(Oc2cnccn2)cc1 (stereo unspecified)	–	–	–	–	–	190
COc1cc(/C=N/NC(=O)c2cc3ccccc3[nH]2)ccc1O	–	41	–	57	–	–
N#CC(C(=S)Nc1ccccc1)c1nc2ccccc2[nH]1 (stereo unspecified)	–	62	–	–	–	–
CCOC(=O)CC[C@@]1(C(=O)OCC)C[C@@H](CC(=O)NCC23CC4CC(CC(C4)C2)C3)C(=O)N2CCCC=C21	·	·	–	·	·	·
COCCNC(=O)c1c(N)n(CCC(C)C)c2nc3ccccc3nc12	–	–	–	–	–	120.7
SMILES	3CLpro inhibitor	GDH-TPI inh	CCHF vOTU inh	DUSP3 inh	RecA splice inh	FBA Mtb inh
Cc1c(Cl)cccc1NC(=O)CSc1nncn1-c1ccccn1	–	–	–	–	–	–
COc1cc(/C=N/NC(=O)c2nc(C)cc(C)n2)ccc1O	–	37	–	–	–	–
Cc1cc(OCC(=O)N2CCC(C(=O)O)(c3ccccc3)CC2)c2c(C)c(C)c(=O)oc2c1	–	–	–	–	–	64
COCCCNc1oc(-c2ccccc2OC)nc1C#N	–	39.6	–	–	–	+
CCCN1CCC(=O)N([C@H](COc2ccccc2)c2ccccc2)CC1	–	–	–	55	–	–
COC(=O)C[C@@H]1C[C@H]2c3cc(NC(=O)Nc4ccccc4F)ccc3O[C@H]2[C@@H](CO)O1	·	·	–	·	·	·
COc1ccccc1-c1ccc([C@@H]2C[C@H]3[C@@H](CN2)CON3C)cc1	·	–	–	·	·	–
Cc1cc(/C=N/n2cnnc2)c(C)n1-c1ccccc1	–	–	–	–	–	–
N#CCCN(C(=O)Nc1ccc(Cl)cc1)c1ccccc1	–	–	–	–	–	–
O=C(CCC1CCCN(C(=O)c2ccccc2Cl)C1)N1CCN(c2ccccn2)CC1 (stereo unspecified)	–	–	–	52	–	–
O=C(NCc1ccccc1)c1cc(-c2ccncc2)nc2ccccc12	–	–	–	53	–	–
CC(C)(C)C(=O)CSc1nc(N)cc(=O)[nH]1	–	35	–	–	–	–
Cc1cc(C)n(C(C)CC(=O)Nc2ccc(-c3ccno3)cc2)n1 (stereo unspecified)	–	–	–	–	–	–
Fc1ccccc1CNC(=S)Nc1cccc(C(F)(F)F)c1	–	–	–	–	–	–
N#Cc1c(-c2ccccc2)cc(-c2ccc3c(c2)OCO3)[nH]c1=O	·	–	–	·	·	–
COc1cc(OC)c(-c2nc3ccccc3s2)cc1OC	–	–	–	–	–	+
COc1cc(C2NC(=O)CCC2[N+](=O)[O-])cc(Br)c1OC (stereo unspecified)	–	–	–	·	–	–
COc1ccc2c(c1)c(=O)oc1c(C)c(OCC(=O)N3CCc4ccccc4C3)ccc12	–	–	–	–	–	–
COc1ccc(C2NC(=S)N(Cc3ccc(Cl)cc3)C(C)=C2C(C)=O)cc1 (stereo unspecified)	·	·	–	·	·	·
COc1ccc(N2CCN(C(=O)CCS(=O)(=O)c3ccc4c(c3)NC(=O)C(C)S4)CC2)cc1 (stereo unspecified)	–	–	–	–	–	–
COC(=O)c1ccc(S(=O)(=O)N2CCC(NC(=O)Cc3cccc(C)c3)CC2)cc1	·	·	–	·	·	·
CCCc1cc(=O)oc2c(C)c(OCC(=O)NC3CC(C)(C)NC(C)(C)C3)ccc12	–	–	–	50	–	–
CC1CCN(C(=O)CN2C(=O)C(=O)N(C)C2=O)c2ccccc2S1 (stereo unspecified)	·	–	–	·	·	–
CC(C)(C)c1ccc(/C=C2\SC(=O)N(CCNC(=O)c3cccc(S(=O)(=O)N4CCOCC4)c3)C2=O)cc1	–	–	·	–	30.9	–
CC(=O)N1CCC(C(=O)Nc2ccc(S(=O)(=O)N3CCCCC3)cc2)CC1	–	–	–	–	–	–
CC(C)(C)c1ccc(S(=O)(=O)N2CCCC(C(=O)N3CCN(Cc4ccccc4)CC3)C2)cc1 (stereo unspecified)	·	·	–	·	·	·
Cc1cc(C)c(C(=O)NNC(=O)c2cccnc2)c(C)c1	–	–	–	56	–	–
